Measured values: PubChem BioAssay
Records with an inconclusive call do not appear. Activity calls are given as the source filed them.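 Rule for the calls, unless noted: active = normalized viability below 100% at a tested concentration; inactive = the rest.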

Assays:
[1] = growth inhibition of DIPG glioma cells, dose response, cell-based, SU-DIPG-XVII, MIPE5.0, CellTiter-Glo, qHTS (AID 1347060; cut-off not given, nearly all actives have AC50 up to about 26 µM;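 for AC50: cells exposed to compound for 48 hours before viability readout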); details: SU-DIPG-XVII viability, CellTiter-Glo ATP luminescence
[2] = growth inhibition of DIPG glioma cells, dose response, cell-based, SU-DIPG-XIII, MIPE4.0, CellTiter-Glo, qHTS (AID 1347061; cut-off not given, nearly all actives have AC50 up to about 37 µM;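 note: cells exposed to compound for 48 hours before readout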); details: SU-DIPG-XIII viability, CellTiter-Glo ATP luminescence
[3] = growth inhibition of DIPG glioma cells, dose response, cell-based, JHH-DIPG-1, MIPE4.0, CellTiter-Glo, qHTS (AID 1347062; cut-off not given, nearly all actives have AC50 up to about 27 µM;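 for AC50: cells exposed to compound for two days before readout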); details: JHH-DIPG-1 viability, CellTiter-Glo ATP luminescence
[4] = viability loss in pontine glioma line – cell-based, SU-DIPG-XXV, MIPE5.0, CellTiter-Glo, qHTS, dose response (AID 1347065; cut-off not given, nearly all actives have AC50 up to about 26 µM;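 note: cells exposed to compound for 48 hours before ATP readout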); details: CellTiter-Glo ATP luminescence
[5] = SU-DIPG-VI glioma cell viability, MIPE4.0 library, CellTiter-Glo luminescence, qHTS (AID 1347066; cut-off not given, nearly all actives have AC50 up to about 30 µM;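 note: cells exposed to compound for 48 hours before readout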); details: CellTiter-Glo ATP luminescence
[6] = JHH-DIPG-1 glioma cell viability, MIPE5.0 library, CellTiter-Glo luminescence, qHTS (AID 1347067; cut-off not given, nearly all actives have AC50 up to about 26 µM;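 note: cells exposed to compound for 48 hours before readout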); details: JHH-DIPG-1 glioma viability, CellTiter-Glo ATP luminescence
[7] = sensitizers of A549 cells to miR-34 induction, primary screen, imaging, A549 dox-inducible miR-34, nuclei and caspase counts (AID 1347080;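 active = compounds whose cell count with miR-34 switched on is under 0.7 times the count with it off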); details: A549 miR-34 inducible, Hoechst nuclei count, 48 h
[8] = survival rescue of mitochondrial mutant cells in low glucose, primary screen, MELAS cybrids, Rieske KO mouse fibroblasts, CellTiter-Glo (AID 1508586;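 active = mean z-score across replicates of 1.96 or higher in either the MELAS or the Rieske mutant cell line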;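 note: z relative to plate mean and SD of compound and empty wells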)
[9] = growth inhibition of DIPG glioma cells, dose response, cell-based, SU-DIPG-IV, MIPE4.0, CellTiter-Glo, qHTS (AID 1347063; cut-off not given, nearly all actives have AC50 up to about 30 µM;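 note: compound exposure lasted 48 hours before the viability readout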); details: SU-DIPG-IV viability, CellTiter-Glo ATP luminescence
[10] = growth inhibition of DIPG glioma cells, dose response, cell-based, SU-DIPG-XIII, MIPE5.0, CellTiter-Glo, qHTS (AID 1347064; cut-off not given, nearly all actives have AC50 up to about 23 µM;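 for AC50: cells exposed to compound for 48 hours before the viability read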); details: SU-DIPG-XIII viability, CellTiter-Glo ATP luminescence
[11] = SU-DIPG-XXV glioma cell viability, MIPE5.0 library, qHTS (AID 1347068; cut-off not given, nearly all actives have IC50 up to about 30 µM;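 for IC50: cells exposed to compound for 48 hours before viability readout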)
[12] = modifiers of HSF1 nuclear foci, imaging, Selleck Cancer Library (AID 1347162; in the data active = plate-normalised HSF1 focus index below about 0.46); details: human cells, at 10 µM; SSMD: measured here: HSF1 foci SSMD mean; cell count: measured here: cell number; plate-normalised HSF1 focus index: stronger effect = lower value
[13] = ovarian cancer cell viability with rucaparib, profiling panel, oncology-focused library, rucaparib conditional (AID 1508598); details: patient-derived ovarian cancer cells, CellTiter-Glo viability, 144 h, stronger effect = lower value
[14] = stronger effect = lower value, cell number ratio, induced over uninduced
[15] = measured here: relative caspase fold change +Dox/-Dox
[16] = measured here: total cells with miR-34 induction, stronger effect = lower value
[17] = measured here: total cells without miR-34 induction
[18] = MELAS cybrid survival, CellTiter-Glo 48 h, stronger effect = higher value
[19] = Rieske KO mouse fibroblast survival, CellTiter-Glo 72 h

Cn1cnc2c(F)c(Nc3ccc(Br)cc3F)c(C(=O)NOCCO)cc21
-0.207: z-score [8, 19]
active: AC50 [1] 3.72 µM | AC50 [2] 4.18 µM | AC50 [3] 6.62 µM | AC50 [4] 5.25 µM | AC50 [6] 0.833 µM
4540: cell count [7, 17]
inactive: outcome [5] | fold change [7, 14] 0.958 | z-score [8, 18] 0.0149
4350: cell count [7, 16]
0.664: fold change [7, 15]

CC1CCC(C(=O)N(c2cc(C#CC(C)(C)C)sc2C(=O)O)C2CCC(O)CC2)CC1 (centres undefined)
active: AC50 [1] 26.3 µM | AC50 [6] 23.5 µM
8210: cell count [7, 17]
0.832: fold change [7, 15]
-0.0881: z-score [8, 19]
7690: cell count [7, 16]
inactive: outcome [2] | outcome [3] | fold change [7, 14] 0.937 | z-score [8, 18] 0.177

NC1(C(=O)N[C@@H](CCO)c2ccc(Cl)cc2)CCN(c2ncnc3[nH]ccc23)CC1
active: AC50 [1] 14.8 µM | AC50 [2] 14.8 µM | AC50 [9] 0.662 µM | AC50 [10] 1.48 µM | AC50 [4] 2.09 µM | IC50 [11] 3.72 µM

O=C1CCCC2=C1C(c1[nH]ncc1Cl)N=C(Nc1nc3ccccc3o1)N2 (centres undefined)
inactive: outcome [1] | outcome [2] | outcome [3] | outcome [5] | outcome [6] | outcome [11]

Cc1cc([C@@H](C)Nc2ccccc2C(=O)O)c2nc(N3CCOCC3)cc(=O)n2c1
active: AC50 [1] 16.6 µM | AC50 [2] 42.9 µM | AC50 [9] 12.1 µM | AC50 [10] 14.8 µM | AC50 [4] 14.8 µM | AC50 [5] 38.2 µM

CCn1c(-c2nonc2N)nc2cncc(CNC3CCNCC3)c21
inactive: outcome [1] | outcome [2] | outcome [3] | outcome [5] | outcome [6] | outcome [11]

CC[C@H](NC(=O)[C@H](C)NC)C(=O)N1C[C@@H](O)C[C@H]1Cc1c(-c2[nH]c3cc(F)ccc3c2C[C@@H]2C[C@H](O)CN2C(=O)[C@H](CC)NC(=O)[C@H](C)NC)[nH]c2cc(F)ccc12
active: AC50 [9] 0.0662 µM
inactive: outcome [1] | outcome [2] | outcome [10] | outcome [4] | outcome [5] | outcome [6] | outcome [11]

c1cc(-c2sc(-c3ccncc3)c(-c3ccncc3)c2-c2ccncc2)ccn1
inactive: outcome [1] | outcome [2] | outcome [3] | outcome [4] | outcome [5] | outcome [6] | outcome [11]

CC(=O)Nc1ccc([C@H](C)C(=O)Nc2ncc(C(C)C)s2)cc1
active: AC50 [1] 0.934 µM | AC50 [2] 4.69 µM | AC50 [9] 2.64 µM | AC50 [10] 2.95 µM | AC50 [4] 1.86 µM | AC50 [6] 3.32 µM | IC50 [11] 2.95 µM

C[C@]12CCC3=C4CCC(=O)C=C4CC[C@H]3[C@@H]1CC[C@@]2(O)CC#N
inactive: outcome [1] | outcome [2] | outcome [3] | outcome [4] | outcome [5] | outcome [6]

Cc1ccc([C@@H]2O[C@H](CO)[C@@H](O)[C@H](O)[C@H]2O)cc1Cc1ccc(-c2ccc(F)cc2)s1
7420: cell count [12]
0.238: SSMD [12]
inactive: outcome [1] | outcome [2] | outcome [3] | outcome [10] | outcome [5] | plate-normalised HSF1 focus index [12] 1.01 | viability ([13]; at 0.000305 µM, OCI-C5x cells, with rucaparib 10 µM, 100% = cells with rucaparib alone) 120% | viability ([13]; at 0.000305 µM, OCI-C5x cells, without rucaparib) 109% | viability ([13]; at 0.00122 µM, OCI-C5x cells, with rucaparib 10 µM, 100% = cells with rucaparib alone) 120% | viability ([13]; at 0.00122 µM, OCI-C5x cells, without rucaparib) 120% | viability ([13]; at 0.00122 µM, OCI-P5x cells, with rucaparib 20 µM, 100% = cells with rucaparib alone) 109% | viability ([13]; at 0.00488 µM, OCI-C5x cells, with rucaparib 10 µM, 100% = cells with rucaparib alone) 115% | viability ([13]; at 0.00488 µM, OCI-C5x cells, without rucaparib) 118% | viability ([13]; at 0.00488 µM, OCI-P5x cells, with rucaparib 20 µM, 100% = cells with rucaparib alone) 108% | viability ([13]; at 0.0195 µM, OCI-C5x cells, with rucaparib 10 µM, 100% = cells with rucaparib alone) 105% | viability ([13]; at 0.0195 µM, OCI-C5x cells, without rucaparib) 108% | viability ([13]; at 0.0195 µM, OCI-P5x cells, with rucaparib 20 µM, 100% = cells with rucaparib alone) 108% | viability ([13]; at 0.0195 µM, OCI-P5x cells, without rucaparib) 103% | viability ([13]; at 0.0781 µM, OCI-C5x cells, with rucaparib 10 µM, 100% = cells with rucaparib alone) 114% | viability ([13]; at 0.0781 µM, OCI-C5x cells, without rucaparib) 128% | viability ([13]; at 0.0781 µM, OCI-P5x cells, with rucaparib 20 µM, 100% = cells with rucaparib alone) 109% | viability ([13]; at 0.0781 µM, OCI-P5x cells, without rucaparib) 102% | viability ([13]; at 0.313 µM, OCI-C5x cells, with rucaparib 10 µM, 100% = cells with rucaparib alone) 117% | viability ([13]; at 0.313 µM, OCI-C5x cells, without rucaparib) 122% | viability ([13]; at 0.313 µM, OCI-P5x cells, with rucaparib 20 µM, 100% = cells with rucaparib alone) 114% | viability ([13]; at 0.313 µM, OCI-P5x cells, without rucaparib) 110% | viability ([13]; at 1.25 µM, OCI-C5x cells, with rucaparib 10 µM, 100% = cells with rucaparib alone) 119% | viability ([13]; at 1.25 µM, OCI-C5x cells, without rucaparib) 122% | viability ([13]; at 1.25 µM, OCI-P5x cells, with rucaparib 20 µM, 100% = cells with rucaparib alone) 109% | viability ([13]; at 1.25 µM, OCI-P5x cells, without rucaparib) 108% | viability ([13]; at 5 µM, OCI-C5x cells, with rucaparib 10 µM, 100% = cells with rucaparib alone) 117% | viability ([13]; at 5 µM, OCI-C5x cells, without rucaparib) 129% | viability ([13]; at 5 µM, OCI-P5x cells, with rucaparib 20 µM, 100% = cells with rucaparib alone) 105% | viability ([13]; at 5 µM, OCI-P5x cells, without rucaparib) 115%
active: viability ([13]; at 0.000305 µM, OCI-P5x cells, with rucaparib 20 µM, 100% = cells with rucaparib alone) 98.8% | viability ([13]; at 0.000305 µM, OCI-P5x cells, without rucaparib) 97.6% | viability ([13]; at 0.00122 µM, OCI-P5x cells, without rucaparib) 93.8% | viability ([13]; at 0.00488 µM, OCI-P5x cells, without rucaparib) 99.4%
